The AC50 is the midpoint of the concentration-response curve, whichever way the signal moves.

The results in this text go back to PubChem BioAssay (EPA / NIEHS).

For assay [1], the target named is Type-1 angiotensin II receptor (Homo sapiens) (UniProt P30556). The experiment in a line: NVS_GPCR_hAT1: NovaScreen (NVS) G Protein-Coupled Receptor Assay for human Angiotensin II receptor type 1 (AT1) (AID 2283263). The essentials:
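Membranes from KAN-TS cells; radioligand competitive displacement, 3 h, filtration and scintillation counting. Single-point duplicate screen at 25 uM, then concentration-response up to 50 uM for hits; loss of signal fitted versus DMSO.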

The target of assay [2] is human Endothelin Receptor Type A (ETA), EDNRA (gene 1909) (UniProt P25101). The assay can be described thus: NVS_GPCR_hETA: NovaScreen (NVS) G Protein-Coupled Receptor Assay for human Endothelin Receptor Type A (ETA) (AID 2283265). How it is done: NVS_GPCR_hETA is a biochemical, single-readout assay that uses extracted gene-proteins from Human neuroblastoma cells (SH-SY5Y) in a cell-free assay. Measurements were taken 3 hours after chemical dosing in a 96-well plate.NVS_GPCR_hETA is one of one assay component(s) measured or calculated from the NVS_GPCR_hETA assay. It is designed to make measurements of radioligand binding, a form of binding reporter, as detected with scintillation counting signals by Filter-based radiodetection technology.Data from the assay component NVS_GPCR_hETA was analyzed into 1 assay endpoint. This assay endpoint, NVS_GPCR_hETA, was analyzed in the positive analysis fitting direction relative to DMSO as the negative control and baseline of activity. […] Furthermore, this assay endpoint can be referred to as a primary readout, because the performed assay has only produced 1 assay endpoint. […]
Sequence of human Endothelin Receptor Type A (ETA), EDNRA (gene 1909) (P25101 whole entry, looked up): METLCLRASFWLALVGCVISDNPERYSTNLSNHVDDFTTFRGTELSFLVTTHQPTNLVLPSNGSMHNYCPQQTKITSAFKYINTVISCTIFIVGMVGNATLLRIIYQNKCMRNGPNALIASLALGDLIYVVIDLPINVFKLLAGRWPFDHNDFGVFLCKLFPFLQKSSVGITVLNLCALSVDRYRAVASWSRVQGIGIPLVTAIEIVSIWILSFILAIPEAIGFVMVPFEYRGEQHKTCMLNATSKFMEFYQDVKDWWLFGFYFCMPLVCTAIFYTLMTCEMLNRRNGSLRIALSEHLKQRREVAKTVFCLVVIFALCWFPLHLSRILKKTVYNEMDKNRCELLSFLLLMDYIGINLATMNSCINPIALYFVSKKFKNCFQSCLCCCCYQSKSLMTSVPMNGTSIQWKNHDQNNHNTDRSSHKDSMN
Binding assays used specific radioligands (tritiated, iodinated) with non-radioactive competitive displacement ligands in agonist or antagonist protocols (as indicated) and various reference compounds and inhibitors to titrate specific binding to receptors and transporters. Most enzyme assays (CYPs, kinases, phosphatases, proteases, HDACs) used recombinant protein and specific substrates (fluorescence mostly, some colorimetric and radioactive) and inhibitors, followed by a biochemical separation of substrate and product. […]

Assay [3] concerns the target Neuropeptide Y receptor type 2 (Homo sapiens) (UniProt P49146). The assay can be described thus: NVS_GPCR_hNPY2: NovaScreen (NVS) G Protein-Coupled Receptor Assay for human Neuropeptide Receptor Y2 (NPY2) (AID 2283277). In outline:
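Radioligand binding on membranes extracted from SK-N-MC cells, cell-free, read 1 h after dosing by filter-based scintillation counting. Loss of signal vs DMSO. Primary screen in duplicate at 25 uM; actives followed up in concentration-response up to 50 uM.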

Assay [4] deals with human Endothelin Receptor Type B (ETB), EDNRB (gene 1910) (UniProt P24530). The experiment in a line: NVS_GPCR_hETB: NovaScreen (NVS) G Protein-Coupled Receptor Assay for human Endothelin Receptor Type B (ETB) (AID 2283267). The essentials: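 Human astrocytoma cell membranes; radioligand competitive binding read by filter scintillation counting 4 hours after dosing. Single-concentration duplicate screen at 25 uM, then singleton concentration-response up to 50 uM; loss of signal versus DMSO.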
Sequence of human Endothelin Receptor Type B (ETB), EDNRB (gene 1910) (P24530 whole entry, looked up): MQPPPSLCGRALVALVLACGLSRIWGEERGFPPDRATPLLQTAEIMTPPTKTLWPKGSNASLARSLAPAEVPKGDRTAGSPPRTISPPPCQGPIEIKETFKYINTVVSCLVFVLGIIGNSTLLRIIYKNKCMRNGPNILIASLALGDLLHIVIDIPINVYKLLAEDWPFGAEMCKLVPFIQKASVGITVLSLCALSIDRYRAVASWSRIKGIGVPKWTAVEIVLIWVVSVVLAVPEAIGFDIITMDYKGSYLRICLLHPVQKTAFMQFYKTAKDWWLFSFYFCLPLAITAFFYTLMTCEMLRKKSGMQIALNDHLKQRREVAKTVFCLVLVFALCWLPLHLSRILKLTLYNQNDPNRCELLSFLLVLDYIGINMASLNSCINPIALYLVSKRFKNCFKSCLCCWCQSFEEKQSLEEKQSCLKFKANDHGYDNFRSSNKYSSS

In assay [5] the target is human Neurotensin Receptor (NTS), NTSR1 (gene 4923) (UniProt P30989). The experiment in a line: NVS_GPCR_hNTS: NovaScreen (NVS) G Protein-Coupled Receptor Assay for human Neurotensin Receptor (NTS) (AID 2283279). In outline: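 Radioligand displacement on human NTSR1 protein from CHO cells, cell-free, 1 h, filter-based scintillation counting. Primary screen at 25 uM in duplicate; hits rerun in concentration-response up to 50 uM.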
Sequence of human Neurotensin Receptor (NTS), NTSR1 (gene 4923) (P30989 whole entry, looked up): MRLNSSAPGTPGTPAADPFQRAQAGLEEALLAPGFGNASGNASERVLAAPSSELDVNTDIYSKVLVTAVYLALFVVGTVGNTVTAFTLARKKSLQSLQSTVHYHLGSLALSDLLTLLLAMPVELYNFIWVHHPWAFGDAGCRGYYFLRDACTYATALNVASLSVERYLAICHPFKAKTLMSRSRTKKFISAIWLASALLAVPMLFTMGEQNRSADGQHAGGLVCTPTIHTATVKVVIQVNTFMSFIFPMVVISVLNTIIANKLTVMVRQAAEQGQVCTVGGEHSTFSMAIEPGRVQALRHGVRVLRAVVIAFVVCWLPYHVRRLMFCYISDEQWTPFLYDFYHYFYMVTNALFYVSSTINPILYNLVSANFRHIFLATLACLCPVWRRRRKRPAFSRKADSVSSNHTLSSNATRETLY

Records with an inconclusive call do not appear. Active and inactive are the calls of the source. Rule for the calls: active = hit-call score of the fitted dose curve at least 0.9, where 1 is the maximum; inconclusive = response in the unintended direction; inactive = score below 0.9.

Sequence of Neuropeptide Y receptor type 2 (Homo sapiens) (P49146 whole entry, looked up): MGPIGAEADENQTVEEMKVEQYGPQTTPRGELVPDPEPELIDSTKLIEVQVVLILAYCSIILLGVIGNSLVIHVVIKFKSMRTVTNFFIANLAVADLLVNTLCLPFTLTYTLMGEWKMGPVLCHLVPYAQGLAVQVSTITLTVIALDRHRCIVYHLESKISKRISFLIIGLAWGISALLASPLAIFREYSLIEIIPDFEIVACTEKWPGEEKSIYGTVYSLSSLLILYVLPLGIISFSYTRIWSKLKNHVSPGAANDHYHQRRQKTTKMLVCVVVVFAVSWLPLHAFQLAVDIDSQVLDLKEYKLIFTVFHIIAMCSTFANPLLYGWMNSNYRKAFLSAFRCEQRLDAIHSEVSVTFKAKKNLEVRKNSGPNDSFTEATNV
Sequence of Type-1 angiotensin II receptor (Homo sapiens) (P30556 whole entry, looked up): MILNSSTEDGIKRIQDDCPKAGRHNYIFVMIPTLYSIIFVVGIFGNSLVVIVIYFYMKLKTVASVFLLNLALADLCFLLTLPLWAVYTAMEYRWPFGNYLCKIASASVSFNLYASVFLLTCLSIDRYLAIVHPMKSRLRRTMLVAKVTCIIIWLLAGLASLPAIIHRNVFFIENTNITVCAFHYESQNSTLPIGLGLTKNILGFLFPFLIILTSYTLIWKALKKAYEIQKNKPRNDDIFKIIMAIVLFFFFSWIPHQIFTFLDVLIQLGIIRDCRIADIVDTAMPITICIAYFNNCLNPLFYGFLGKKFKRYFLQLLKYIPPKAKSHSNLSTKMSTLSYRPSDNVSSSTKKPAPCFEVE

As for `CC(=O)[O][Hg][c]1ccccc1`, the AC50 in assay [1] was 15.1 µM (active); in assay [2], 1.07 µM (active); in assay [3] it was 8.48 µM (active).

Consider `C=C(C)C(=O)[O][Sn]([CH2]CCC)([CH2]CCC)[CH2]CCC`, for which the concentration at half-maximal activity (AC50) was 2.23 µM (active) in assay [1], 0.697 µM (active) in assay [2], 14.8 µM (active) in assay [4] and 14.8 µM (active) in assay [3].

`Oc1cccc2cccnc12`: the call in assay [5] was inactive.
